Assay results: PubChem BioAssay AID588342 (National Center for Advancing Translational Sciences (NCATS), 2011)
Among all 360,000 compounds or so, about 25,000 (6.9%) were called active. About 9% were inconclusive and are not listed. The list comes from a sample in which actives are over-represented; it also holds similar structures and randomly drawn compounds. Values without a mark were called inactive. Calls follow the shape of the dose curve; as a rule, active = well fitted inhibition curve with a large enough effect; inconclusive = small, poorly fitted or top-dose-only effect; inactive = flat fitted curve, though single readings scatter.

Each compound was assayed against Luciferin 4-monooxygenase (Photinus pyralis) (UniProt P08659) (assay: qHTS profiling assay for firefly luciferase inhibitor/activator using purifed enzyme and Km concentrations of substrates (counterscreen for miR-21 project)). Conditions: purified FLuc, luminescence inhibition; series mostly up to 57.5 µM; activity change, negative = inhibition: at the top concentration.
Procedure, shortened: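 Purified P. pyralis luciferase (10nM final) with 10uM D-luciferin and 10uM ATP (Km levels) in 50mM Tris acetate pH 7.5, 10mM Mg acetate, 0.01% Tween-20, 0.05% BSA; qHTS 6-point titration, ~60 µM downward; luminescence read.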
Also: nearly all actives have a fitted effect of over 55% in size.
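For activity change, negative = inhibition in this document: plate controls were vehicle for no effect and reference inhibitor for full effect.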
Potency is read from the fitted curve at half-maximal effect.

Luciferin 4-monooxygenase (Photinus pyralis), sequence (P08659 whole entry, looked up): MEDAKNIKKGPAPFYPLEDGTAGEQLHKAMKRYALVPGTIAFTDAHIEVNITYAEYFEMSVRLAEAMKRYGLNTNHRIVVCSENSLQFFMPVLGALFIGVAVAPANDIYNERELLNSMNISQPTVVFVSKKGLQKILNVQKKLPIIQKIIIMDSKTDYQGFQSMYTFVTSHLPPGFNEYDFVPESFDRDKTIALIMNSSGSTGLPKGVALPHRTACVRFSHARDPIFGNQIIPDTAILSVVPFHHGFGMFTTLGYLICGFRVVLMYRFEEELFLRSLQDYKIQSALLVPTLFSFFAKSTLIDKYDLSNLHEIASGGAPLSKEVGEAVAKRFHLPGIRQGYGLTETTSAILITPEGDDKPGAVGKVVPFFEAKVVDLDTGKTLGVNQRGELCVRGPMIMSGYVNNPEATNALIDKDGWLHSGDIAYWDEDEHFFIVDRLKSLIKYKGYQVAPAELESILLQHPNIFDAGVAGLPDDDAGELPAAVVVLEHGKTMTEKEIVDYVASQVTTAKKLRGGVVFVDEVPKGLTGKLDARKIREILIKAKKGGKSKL

Structure (SMILES)	activity change, negative = inhibition [%]	Potency
CSCCC(NS(=O)(=O)c1ccc2c(c1)oc(=O)n2C)C(=O)NC1CCCc2ccccc21 (centres undefined)	5.78	–
COc1ccc(CNC(=O)c2ccc(NS(=O)(=O)c3ccc4[nH]c(=O)[nH]c4c3)cc2)cc1OC	0.241	–
O=C(/C=C/c1ccco1)NC(=S)Nc1ccccc1Br	-9.89	–
CCCc1ccc(C(=O)COC(=O)CN2C(=O)NC3(CCCCC3C)C2=O)cc1 (centres undefined)	–	26.9 µM (active)
CCS(=O)(=O)c1ccc(O)c(NC(=O)COc2ccc(Cl)cc2)c1	–	16.9 µM (active)
COc1ccc(OCC(=O)Nc2ccc(NC(=O)c3ccco3)c(C)c2)cc1	-16.6	–
Cc1cc(C)cc(-n2ccnc2SCC(=O)Nc2nc3ccccc3s2)c1	-12.5	–
O=C(Nc1ccccc1)N1CCN(C2c3ccccc3-c3ccccc32)CC1	6.12	–
CCCOc1ccc(N/C=C/C(=O)C(C)(C)C)cc1	–	10.7 µM (active)
Cc1cccc(NS(=O)(=O)c2ccc(C)c(C(=O)NCC(c3ccccc3)N(C)C)c2)c1 (centres undefined)	-0.184	–
Cc1ccc(-c2noc(-c3nnn(-c4cccc(C(F)(F)F)c4)c3N)n2)cc1	0.761	–
COc1ccc(CC(=O)Nc2ccc(-c3nc4ccccc4s3)c(C)c2)cc1	-10.8	–
COc1ccc(CNC(=O)COc2ccccc2C(=O)c2cnn(-c3ccccc3)c2)cc1OC	–	5.36 µM (active)
COc1cc(OC)c(C(=O)Nc2ccccc2-c2ccccc2)cc1OC	4.62	–
CC1=C(C(=O)Nc2ccccc2Cl)C(c2cccs2)n2ncnc2N1 (centres undefined)	-6.97	–
CCc1cnc2c(c1SCC(=O)N1CCC(C)CC1)c(=O)n(C)c(=O)n2C	0.686	–
CCOc1ccccc1CNC(=O)c1ccc2c(c1)nc1n2CCC(C)C1 (centres undefined)	-7.25	–
Cc1cccc(Oc2c([N+](=O)[O-])c(=O)n(C)c3ccccc23)c1	-3.1	–
O=C(NCCc1csc(-c2ccccc2)n1)c1ccccc1F	–	26.9 µM (active)
COc1ccc(C(=O)NCC(=O)N/N=C/c2cccnc2)cc1	2.39	–
S=C(c1ccc(-c2ccccc2)o1)N1CCCCC1	–	2.69 µM (active)
CCn1c(/C=N/NC(=O)c2ccc(OC)cc2)nc2ccccc21	–	13.5 µM (active)
CCc1nnc(NC(=O)c2cc(S(=O)(=O)N3CCCCC3)ccc2C)s1	3.35	–
CCNC(=O)CCc1nc(-c2ccc(C(C)(C)C)cc2)no1	–	4.78 µM (active)
COc1ccccc1-c1cc(C(F)(F)F)nc(S(=O)(=O)CCCC(=O)Nc2cc(C)ccc2O)n1	2.47	–
O=C(NCc1ccccn1)c1cc2ccccc2oc1=O	–	13.5 µM (active)

Structure (SMILES)	activity change, negative = inhibition [%]	Potency
Cc1nc(N2CCOCC2)c2c(C(=O)NCc3cccc(Cl)c3)c(C)oc2n1	-2.72	–
CC(C)=C1SC(N2CCN(c3cccc(C)c3)CC2)=NC1=O	0.206	–
CC(=O)c1ccc(NC(=O)CSc2c(C(C)C)cnc3c2c(=O)n(C)c(=O)n3C)cc1	-12.3	–
CCNC(=O)c1ccc(OCC(=O)Nc2ccc(F)cc2)c(OC)c1	-8.62	–
COc1ccc(-c2nc(S(=O)(=O)c3ccccc3)c(N3CCCCC3)o2)cc1	-1.77	–
COc1ccc(CCN(Cc2cc3cccc(C)c3[nH]c2=O)C(=O)N2CCCC2)cc1OC	2.09	–
COc1ccc(C(=O)CCc2ccccc2O)c(OC)c1	–	12 µM (active)
Cc1ccc(-c2nc3ccccn3c2Nc2c(C)cccc2C)o1	-6.56	–
Cc1cc(C)c2oc(C(=O)Nc3ccc(S(=O)(=O)N4CCCCCC4)cc3)cc(=O)c2c1	-2.56	–
Cc1noc(NS(=O)(=O)c2ccc(NC(=O)C34CCC(CC3)C4)cc2)c1C	0.134	–
O=C(CSc1nc2ncccc2[nH]1)Nc1ccc2c(c1)OCCO2	–	15.1 µM (active)
NS(=O)(=O)c1ccc(NC(=O)COC(=O)c2cc3ccccc3oc2=O)cc1	-6.92	–
O=C(O)CCn1c(O)c(C=C2N=c3ccccc3=N2)sc1=S	–	1.07 µM (active)
COc1ccc(C2c3c(oc4ccccc4c3=O)C(=O)N2Cc2ccc3c(c2)OCO3)cc1 (centres undefined)	-4.43	–
COCCNc1ncnc2c1c(-c1ccccc1)cn2-c1ccc(C)c(Cl)c1	-12.8	–
Cc1ccc(C(=O)NC(=S)Nc2ccccc2C)cc1	–	19 µM (active)
COc1cc(N=Cc2c(O)c3ccccc3oc2=O)c(OC)cc1Cl	0.283	–
O=S(=O)(NC1CC1)c1ccc(Cl)cc1	-1.93	–
Cc1ccc(-c2nn(-c3cccc(F)c3)cc2CNCCc2ccncc2)o1	–	15.1 µM (active)
CCc1ccc(NC(=O)C2CCCN2S(=O)(=O)c2ccc3nc(-c4ccccc4)[nH]c3c2)cc1 (centres undefined)	-18.6	–
Cc1cccc(C(=O)Nc2nnc(S(=O)(=O)N3CCCCCC3)s2)c1	–	26.9 µM (active)
Cc1c(C(=O)N2CCCC2)oc2c1-c1nn(CC(=O)NCc3ccc(OC(C)C)cc3)cc1CC2	-13.6	–
Cc1ccccc1CNC(=O)c1ccc(NC(=O)N2CCCCc3ccccc32)cc1	-4.31	–
Cc1cc(C)cc(-n2c(SCC(=O)NCC3CCCO3)nc3c([nH]c4ccccc43)c2=O)c1 (centres undefined)	-0.071	–
Cc1ccccc1CNC(=O)C1CCCN(S(=O)(=O)N(C)c2ccc(F)cc2)C1 (centres undefined)	4.61	–
O=C(CNCCC1=CCCCC1)Nc1ccccc1N1CCCCCC1	-1.89	–

Structure (SMILES)	activity change, negative = inhibition [%]	Potency
CCn1nc(C(=O)Nc2ccc(N3CCOCC3)cc2)c2ccccc2c1=O	-3.82	–
Cc1cc(OC(C)C(=O)Nc2ccc(S(=O)(=O)Nc3onc(C)c3C)cc2)cc(C)c1Cl (centres undefined)	-0.156	–
COCCNC(=O)c1ccc2c(c1)N(Cc1cccc(Cl)c1)C(=O)c1ccccc1S2(=O)=O	2.89	–
O=C(COC(=O)c1ccncc1)c1ccccc1	–	23.9 µM (active)
CCCCS(=O)(=O)c1oc(-c2cccs2)nc1S(=O)(=O)c1ccccc1	-0.854	–
COc1cccc(C(=O)Nc2ccc(N3CCCC3)cc2)c1	–	4.26 µM (active)
CCc1ccc(CNC(=O)C2CCCN(c3nc4ccccc4o3)C2)cc1 (centres undefined)	3.01	–
CCN(c1ccccc1)S(=O)(=O)c1cc(C(=O)NCc2ccccn2)ccc1C	-1.73	–
Cc1[nH]n(C)c(=O)c1C(=O)c1c(-c2c(Cl)cccc2Cl)noc1C	0.456	–
CC1CN(C(=S)Nc2ccc(Br)cc2Cl)CC(C)O1 (centres undefined)	-1.05	–
CC1CCCN(c2ccc(C(=O)NCCc3ccccc3)cn2)C1 (centres undefined)	–	7.57 µM (active)
Cc1ccc(OC(=O)CCC(=O)Nc2ccc(Br)cc2)cc1	5.41	–
CCOc1ccc2nc(C(=O)N3CCCC(C)C3)sc2c1 (centres undefined)	–	1.69 µM (active)
NNC(=O)c1ccc(Cl)cc1Cl	2.1	–
CCC(Oc1ccccc1C)C(=O)Nc1ccc(S(=O)(=O)Nc2cc(C)on2)cc1 (centres undefined)	1.08	–
O=C(Nc1ccc(S(=O)(=O)N2CCc3ccccc3C2)cc1)c1ccccc1	0.419	–
COc1ccc(NC(=O)c2sc(N)nc2-c2ccccc2)cc1	-6.15	–
CCCCCn1c(=O)[nH]c2cc(C(=O)Nc3ccc(F)cc3)ccc2c1=O	-1.87	–
N#Cc1c(N)nc2c3c(sc(=N)c2c1N)NC(=O)CC3c1ccccc1Cl (centres undefined)	-1.08	–
O=C1/C(=C/c2ccc(F)cc2)SC(=S)N1NS(=O)(=O)c1ccccc1	-13.4	–
Cn1c(=O)c2c(nc(Oc3ccc(C#N)cc3)n2Cc2ccc(Cl)cc2Cl)n(C)c1=O	-3.98	–
O=C(NC(=S)Nc1ccc(S(=O)(=O)N2CCOCC2)cc1)c1ccccc1[N+](=O)[O-]	2.74	–
O=C(/C=C/c1ccc(Cl)cc1Cl)NCc1ccco1	–	7.57 µM (active)
O=C(Nc1ccccc1)OCc1cn(-c2ccc(Cl)cc2)nn1	-1.55	–
CCOc1ccc(N(Cc2ccccc2)C(=O)c2nc(S(C)(=O)=O)ncc2Cl)cc1	-18.4	–
O=C(CCS(=O)(=O)c1ccccc1)N(Cc1cccnc1)c1nc2c(F)cccc2s1	-1.07	–

Structure (SMILES)	activity change, negative = inhibition [%]	Potency
CCN(c1ccc(Cl)cc1)S(=O)(=O)c1nnc(NC(=O)c2ccco2)s1	-0.0682	–
Cc1ccc(CC(=O)Nc2ccc(S(=O)(=O)N3CCOCC3)cc2)cc1C	-1.84	–
COc1ccc(Cn2ccn(CC(=O)Nc3cc(C)ccc3C)c(=O)c2=O)cc1	0.418	–
CCCn1c2ccccc2c2cnn(CC(=O)NCCCOC(C)C)c(=O)c21	-5.29	–
COc1cc(/C=N/NC(=S)Nc2cccnc2)cc(OC)c1O	–	10.7 µM (active)
CCCOc1ccccc1-c1nc(SCCC(=O)O)n[nH]1	-0.6	–
Cc1ccc(N2CCN(C(=O)CCc3c(C)nc4c(c3C)c(=O)n(C)c(=O)n4C)CC2)c(C)c1	-0.374	–
COc1ccc(CCNS(=O)(=O)c2cc(-c3cc(C)no3)ccc2C)cc1OC	-2.49	–
O=S(=O)(c1cccc(S(=O)(=O)N2CCC(n3nnc4ccccc43)CC2)c1)N1CCCCC1	0.624	–
CC(C)n1c(=O)[nH]c2cc(C(=O)Nc3ccccc3)ccc21	-1.1	–
C/C(=N\Nc1ccc(S(N)(=O)=O)cc1[N+](=O)[O-])c1cccs1	0.692	–
O=C(NCCc1ccc(Cl)cc1)c1ccc2nc(CCc3ccccc3)oc2c1	1.26	–
CCOc1ccc(NC(=O)CCC(=O)NNC(=O)NC2CCCCC2)cc1	1.41	–
Cc1ccccc1CSc1nc(-c2ccccc2)nc2c1Cc1c(CO)cnc(C)c1O2	-2.1	–
Cc1ccc(CCNC(=O)C2CCN(c3nnc(-n4cccc4CNc4ccc(C)cc4)s3)CC2)cc1	-8.47	–
NC(CSC12CC3CC(CC(C3)C1)C2)C(=O)O (centres undefined)	2.42	–
COc1ccccc1NC(=O)c1oc2ccccc2c1NC(=O)COc1ccccc1OC	4.13	–
O=C(O[C@@H]1[C@H](Cc2ccccc2)NS(=O)(=O)[C@H]2C[C@@H]3C=C[C@]12O3)c1ccccc1Br	-0.0997	–
CSc1ccc(C2C(C(=O)Nc3ccccc3)=C(C)Nc3nc4ccccc4n32)cc1 (centres undefined)	-0.306	–
CCN(CC(=O)Nc1ccc(OC)cc1)C(=O)CSCc1ccc(C)cc1	-1.05	–
COc1ccc(C)cc1Nc1nc2ccccc2c2nnc(C)n12	-5.86	–
CNC(=S)NNC(=O)c1sccc1OCc1ccccc1	0.426	–
Cn1c(=O)c2c(-c3cccc(Br)c3)c(C#N)c(N)nc2n(C)c1=O	-1.7	–
CCOc1[nH]n(-c2ccc(Cl)cc2)c(=O)c1C=Nc1ccc(O)cc1	3.26	–
CCCCCc1ccc(-c2ccc(C(=O)O)cc2)nc1	–	0.675 µM (active)
S=C(NCCc1ccccc1)NCc1ccccc1Cl	-5.36	–
